In all, about 310,000 compounds went through this assay and about 2,200 (0.71%) showed an effect of 50% or more. The effect is printed as a negative number. The list comes from a sample in which strong results are over-represented; it also holds similar structures and randomly drawn compounds.

The target of this assay is human ether-à-go-go-related gene (hERG) potassium channel (human, UniProt Q12809). Briefly: primary screen, population patch clamp on CHO cells stably expressing hERG; higher = less effect of the substance.
Chain of human ether-à-go-go-related gene (hERG) potassium channel (Q12809 whole entry, looked up): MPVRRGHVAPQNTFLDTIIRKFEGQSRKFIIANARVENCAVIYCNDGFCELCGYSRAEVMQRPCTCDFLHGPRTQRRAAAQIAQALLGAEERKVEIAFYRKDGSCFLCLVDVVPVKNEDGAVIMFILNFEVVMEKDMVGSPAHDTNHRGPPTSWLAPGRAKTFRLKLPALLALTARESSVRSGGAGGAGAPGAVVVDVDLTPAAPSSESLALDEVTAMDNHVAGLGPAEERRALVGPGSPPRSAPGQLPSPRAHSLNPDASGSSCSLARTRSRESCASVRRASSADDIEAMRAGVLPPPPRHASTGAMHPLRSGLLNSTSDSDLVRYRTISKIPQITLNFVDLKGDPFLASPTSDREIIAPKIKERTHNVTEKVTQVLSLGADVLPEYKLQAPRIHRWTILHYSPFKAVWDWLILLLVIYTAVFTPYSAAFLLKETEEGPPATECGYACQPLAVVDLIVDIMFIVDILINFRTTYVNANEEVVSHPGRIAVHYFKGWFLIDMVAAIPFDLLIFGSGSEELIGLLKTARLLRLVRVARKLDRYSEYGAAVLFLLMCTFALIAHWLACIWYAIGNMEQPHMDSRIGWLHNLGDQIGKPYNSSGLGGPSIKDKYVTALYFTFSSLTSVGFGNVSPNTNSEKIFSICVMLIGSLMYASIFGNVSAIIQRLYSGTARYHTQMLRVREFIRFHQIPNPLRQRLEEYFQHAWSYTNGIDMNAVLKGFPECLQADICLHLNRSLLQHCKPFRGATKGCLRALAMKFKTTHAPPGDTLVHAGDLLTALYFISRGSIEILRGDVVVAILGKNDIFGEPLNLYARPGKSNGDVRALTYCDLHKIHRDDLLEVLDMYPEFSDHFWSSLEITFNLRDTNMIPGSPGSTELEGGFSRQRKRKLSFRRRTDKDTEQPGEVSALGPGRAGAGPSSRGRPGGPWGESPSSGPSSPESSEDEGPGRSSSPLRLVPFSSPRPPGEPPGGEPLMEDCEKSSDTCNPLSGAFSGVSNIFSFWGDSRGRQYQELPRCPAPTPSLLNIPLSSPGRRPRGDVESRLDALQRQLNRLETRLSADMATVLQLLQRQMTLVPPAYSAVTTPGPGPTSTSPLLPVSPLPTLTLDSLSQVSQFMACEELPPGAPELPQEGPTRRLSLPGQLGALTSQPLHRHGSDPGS
In the case of `CN(C)S(=O)(=O)c1cccc(C(=O)N(Cc2ccc(F)cc2)Cc2ccco2)c1`, the “hERG current change (%, negative = inhibition) at 1uM” value came to -14.6%.

With `COc1ccc(-c2[nH]c(-c3ccc(C)cc3)nc2SCC(=O)Nc2nccs2)cc1`, the “hERG current change (%, negative = inhibition) at 1uM” value is on record as 21.6%.

Take `O=C(CN1CCN(c2ccc([N+](=O)[O-])cc2)CC1)Nc1ccccn1`: the “hERG current change (%, negative = inhibition) at 1uM” value is -75.8%.

Regarding `CCOC(=O)CC1Sc2ccccc2NC1=O` (stereo not shown), the “hERG current change (%, negative = inhibition) at 1uM” value came out at -7.75%.

Turning to `N#Cc1ccccc1OCCCNC1CCCC1.O=C(O)C(=O)O`, the “hERG current change (%, negative = inhibition) at 1uM” value is given as 2.23%.

For the compound `CCOC(=O)C(C)Sc1nc2c(c(=O)[nH]c(=O)n2C)n1C/C=C(/C)Cl` (stereo not shown), the “hERG current change (%, negative = inhibition) at 1uM” value is -62.6%.

Turning to `Cc1cccc(OCC(=O)Nc2ccc3c(c2)nc(CN2CCCCC2)n3C)c1.Cl`, the “hERG current change (%, negative = inhibition) at 1uM” value is -3.37%.

Regarding `COc1cccc(CN2CCC(n3nccc3NC(=O)CCCc3ccccc3)CC2)c1O`, the “hERG current change (%, negative = inhibition) at 1uM” value is given as -55.4%.

For the compound `CCOC(=O)C1(Cc2ccccc2)CCN(Cc2cccc3nccnc23)CC1`, the “hERG current change (%, negative = inhibition) at 1uM” value is reported as -10.3%.

`COc1ccc(CCNC(=O)c2cc3c(=O)n4ccccc4nc3n(CCCN3CCOCC3)c2=N)cc1OC`: the “hERG current change (%, negative = inhibition) at 1uM” value was -39.4%.

As for `COc1ccccc1CCc1nnc(CCC(=O)N(C)Cc2ccncc2C)o1`, the “hERG current change (%, negative = inhibition) at 1uM” value is 16.2%.

As to `CC1(C)OC(=O)C(=CNc2ccccc2)C(=O)O1`, the “hERG current change (%, negative = inhibition) at 1uM” value is recorded as 2.21%.

Take `COc1ccc(CN(C)CC2CCCN(CCc3ccc(Cl)cc3)C2)cc1OC` (stereo not shown): the “hERG current change (%, negative = inhibition) at 1uM” value was -78.2%.

Consider `CCOc1ccc(NC(=O)CN2CCN(C3c4ccccc4-c4ccccc43)CC2)cc1`, for which the “hERG current change (%, negative = inhibition) at 1uM” value is -25.5%.

With `CSC(=NC#N)N1CCN(c2ccccc2)CC1`, the “hERG current change (%, negative = inhibition) at 1uM” value came out at 6.71%.

Regarding `CN(CCc1ccccn1)Cc1ccc(Cl)cc1Cl`, the “hERG current change (%, negative = inhibition) at 1uM” value is listed as -54.1%.

As for `CCc1cccc(NC(=O)C2CCCN(S(=O)(=O)c3ccc4[nH]c(=O)ccc4c3)C2)c1` (stereo not shown), the “hERG current change (%, negative = inhibition) at 1uM” value is recorded as -0.861%.

As for `CCN1/C(=C/c2ccc3ccc(C)cc3[n+]2CC)Sc2ccccc21.[I-]`, the “hERG current change (%, negative = inhibition) at 1uM” value is listed as -63.6%.

For `O=C(CN1CCC(C(=O)c2ccc(F)cc2)CC1)Nc1ccccc1`, the “hERG current change (%, negative = inhibition) at 1uM” value turned out to be -10.5%.

For `COc1ccccc1C(C)Nc1nc(-c2cccnc2)nc2ccccc12` (stereo not shown), the “hERG current change (%, negative = inhibition) at 1uM” value is 12.2%.

On to `Cc1ccc(S(=O)(=O)Nc2cccc(/C=C/C(=O)O)c2)cc1`, for which the “hERG current change (%, negative = inhibition) at 1uM” value is 17%.

`CCOC(=O)c1cnc2c(OC)cccc2c1Oc1ccccc1`: the “hERG current change (%, negative = inhibition) at 1uM” value was 11%.

For `O=C1N=C(N2CCOCC2)S/C1=C/c1ccc(-c2ccc(F)cc2)o1`, the “hERG current change (%, negative = inhibition) at 1uM” value is reported as 9.65%.

In the case of `COc1ccc(NC(=O)c2ccc(-n3cccn3)nc2)c(OC)c1`, the “hERG current change (%, negative = inhibition) at 1uM” value worked out at 17.4%.

As for `CO/N=C(\Cn1ncc(NC2CCCCC2)c(Br)c1=O)c1ccc(Cl)cc1`, the “hERG current change (%, negative = inhibition) at 1uM” value is -1.74%.

Take `Cc1ccc(S(=O)(=O)NC2CCC(C(=O)O)CC2)cc1` (stereo not shown): the “hERG current change (%, negative = inhibition) at 1uM” value is 9.17%.

With `CCOC(=O)C1(CCOc2ccccc2)CCN(Cc2ccc3c(c2)OCCO3)CC1`, the “hERG current change (%, negative = inhibition) at 1uM” value amounted to -25.8%.

As for `COC(=O)c1ccc(S(=O)(=O)NCCSc2nnc3c4ccccc4n(C)c3n2)cc1`, the “hERG current change (%, negative = inhibition) at 1uM” value is recorded as 1.09%.

Turning to `CCOC(=O)N1CCN(C(=O)/C(=C/c2cccc3ccccc23)NC(=O)c2ccc(OC)cc2)CC1`, the “hERG current change (%, negative = inhibition) at 1uM” value was -10.5%.

As for `O=C(c1ccc(Cl)cc1)N1CCN(CCOc2ccccc2)CC1`, the “hERG current change (%, negative = inhibition) at 1uM” value is on record as -12.4%.

With `COc1ccc(N2C(=O)CCC(C(=O)N3CCN(c4ccccn4)CC3)C2c2ccc(F)cc2)cc1` (stereo not shown), the “hERG current change (%, negative = inhibition) at 1uM” value is listed as -21.3%.

For `CC(C)[C@@H](C(=O)NC1CCN(Cc2ccccc2)CC1)N1C(=O)N2CCc3c([nH]c4ccccc34)[C@@]2(C)C1=O`, the “hERG current change (%, negative = inhibition) at 1uM” value is -4.75%.

Regarding `O=C(Nn1cnnc1)c1cc([N+](=O)[O-])cc([N+](=O)[O-])c1`, the “hERG current change (%, negative = inhibition) at 1uM” value worked out at 5.11%.

Turning to `CCN(c1ccccc1)S(=O)(=O)c1ccc2ccccc2c1`, the “hERG current change (%, negative = inhibition) at 1uM” value amounted to 14.6%.

On to `Cc1cccc(NC(=O)c2cc([N+](=O)[O-])ccc2N2CCN(C)CC2)c1`, for which the “hERG current change (%, negative = inhibition) at 1uM” value is -41.2%.

Turning to `Cc1nnc2ccc(-c3cccc(NC(=O)c4ccco4)c3)nn12`, the “hERG current change (%, negative = inhibition) at 1uM” value was 1.54%.

As to `CC(C)CN1C2CCCC1CC(NC(=O)c1ccc([N+](=O)[O-])cc1)C2` (stereo not shown), the “hERG current change (%, negative = inhibition) at 1uM” value is -70.1%.

`Cc1cccc2cc(CN(Cc3ccc(F)cc3)C(=O)N3CCOCC3)c(=O)[nH]c12`: the “hERG current change (%, negative = inhibition) at 1uM” value was 1.19%.

`COc1ccc(C(=O)C2CCN(C(=S)Nc3ccc(F)cc3)CC2)cc1`: the “hERG current change (%, negative = inhibition) at 1uM” value is on record as -6.05%.

With `COc1ccc(C(=O)CCN2CCN(c3ccc(OC)cc3)CC2)cc1`, the “hERG current change (%, negative = inhibition) at 1uM” value is reported as -74.1%.

`CO/N=C/C=C1/N(C)c2ccccc2C1(C)C`: the “hERG current change (%, negative = inhibition) at 1uM” value turned out to be 12.5%.

As for `CCN1CCN(c2nc(-c3ccccc3Cl)nc3ccccc23)CC1.Cl`, the “hERG current change (%, negative = inhibition) at 1uM” value is given as -39.1%.

Take `O=C(NCc1ccco1)/C(=C/c1ccc([N+](=O)[O-])cc1)NC(=O)c1ccco1`: the “hERG current change (%, negative = inhibition) at 1uM” value is on record as -50.4%.

For the compound `CC(=O)c1ccc(Nc2cc(C)nc3ccc(C)cc23)cc1`, the “hERG current change (%, negative = inhibition) at 1uM” value is given as -53.2%.

Consider `COc1cc(C(C)=O)ccc1OCC(O)CNCC1(N2CCCCC2)CCCCC1.O=C(O)C(=O)O` (stereo not shown), for which the “hERG current change (%, negative = inhibition) at 1uM” value was 2.35%.

For `COc1ccccc1CCNCc1ccc(OC)c(OCc2ccccc2)c1`, the “hERG current change (%, negative = inhibition) at 1uM” value is recorded as -29.4%.

In the case of `O=C(COc1ccc(-n2cnnn2)cc1)NCCc1ccc(F)cc1`, the “hERG current change (%, negative = inhibition) at 1uM” value is given as -5.74%.

As for `CCOC(=O)c1cnc2ccccc2c1NCCO`, the “hERG current change (%, negative = inhibition) at 1uM” value is -15.2%.

Turning to `COc1cc2[nH]c3ccccc3c2cc1C`, the “hERG current change (%, negative = inhibition) at 1uM” value is recorded as 10.5%.

On to `CSc1ccc(CN2CCC(CO)(CCOc3ccccc3)CC2)cc1`, for which the “hERG current change (%, negative = inhibition) at 1uM” value is -81.2%.

Consider `Cc1cc(OC(C)C(=O)NCc2cccnc2)c2c(C)cc(=O)oc2c1` (stereo not shown), for which the “hERG current change (%, negative = inhibition) at 1uM” value worked out at 9.3%.

Regarding `CCc1cc(=O)oc2cc(C)cc(OCC(=O)NCCCn3ccnc3)c12`, the “hERG current change (%, negative = inhibition) at 1uM” value is recorded as -7.42%.

Take `Cc1ccc(S(=O)(=O)Nc2ccc3c(c2)nc(CCN2CCCC2)n3C)cc1`: the “hERG current change (%, negative = inhibition) at 1uM” value turned out to be -13.7%.

Regarding `COc1ccc(CCn2c(=N)c(C(=O)NC3CCCC3)cc3c(=O)n4ccccc4nc32)cc1OC`, the “hERG current change (%, negative = inhibition) at 1uM” value is reported as -46.9%.

As to `CCOc1cc(C)ccc1OCc1nnc(SCC(=O)c2cccc([N+](=O)[O-])c2)n1CC`, the “hERG current change (%, negative = inhibition) at 1uM” value was -1.84%.

(Values after PMC4336329 (PLoS ONE, 2015).)
